In PubChem BioAssay AID651658 (Broad Institute, 2012):
Out of some 340,000 compounds screened, about 5,100 (1.5%) were called active. The sample holds actives, similar compounds and a random draw of the others, so the mix is not that of the screen. Values without a mark were called inactive.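 The calls were made as follows: active = mean Tm shift, scaled 0 neutral to 100 positive control, at about 1.3% or above, every replicate too (limit read from the data); inconclusive = no clear call, values can overlap the other calls; inactive = the rest.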

target: Fibroblast growth factor 22 (Homo sapiens) (UniProt Q9HCT0); test: binders of human FGF22 protein, primary screen, FGF22 synaptogenesis inhibitor project, biophysical, thermal shift, single point (AID 651658); settings: recombinant FGF22 thermal shift, SYPRO orange fluorescence; at 9.99 µM; hits give high values; percent of sucrose octasulfate shift, DMSO zero
Sequence (Q9HCT0 whole entry, looked up): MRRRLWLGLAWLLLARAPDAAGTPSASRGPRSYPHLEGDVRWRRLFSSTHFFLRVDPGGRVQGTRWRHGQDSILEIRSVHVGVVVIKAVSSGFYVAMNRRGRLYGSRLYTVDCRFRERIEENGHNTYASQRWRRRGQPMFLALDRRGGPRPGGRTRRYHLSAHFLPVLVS

SMILES | activity (Tm shift, normalised)
O=C(C1CCCCC1)N1CC2(C1)[C@H](c1ccccc1)[C@@H](CO)N2Cc1cncnc1 | -0.162%
CCN(CC)CCNC(=O)c1ccc(NS(=O)(=O)c2ccc3c(c2)OCCO3)cc1 | 42.9% (active)
Cc1cnc(C(=O)OCC(=O)NCCCc2ccccc2)cn1 | 0.133%
CCCc1cn(CC[C@@H]2CC[C@@H](NC(=O)CCN3CCCCC3)[C@H](CO)O2)nn1 | 0.083%
O=C(Nc1ccccc1F)N1C[C@H]2[C@@H](c3ccccc31)[C@H](CO)N2C(=O)c1ccccn1 | -1.13%
CC(=O)Cc1nsc(NC(=O)c2ccc(Cl)cc2Cl)n1 | 44.2% (active)
Cc1cc(C)cc(NC(=O)CSc2ccccc2)c1 | 43.4% (active)
CCCCN(C(=O)/C=C/c1ccco1)c1c(N)n(CC(C)C)c(=O)[nH]c1=O | 43.9% (active)
CC(C)NC(=O)Nc1ccc2c(c1)C(=O)N(C)[C@H]1CC[C@H](CC(=O)NCc3ccc(F)cc3)O[C@H]1CO2 | 0.053%
COc1ccc(NC(=O)CSc2nnc(Cc3ccccc3)c(=O)n2N)cc1 | -0.143%
O=C(NCC[C@H]1CC[C@@H](NC(=O)C2CCCC2)[C@@H](CO)O1)c1cc(Cl)cc(Cl)c1 | 0.127%
CCS(=O)(=O)N1CCC2(CC1)CN(Cc1ccc3c(c1)OCO3)[C@H](CO)c1[nH]c3cc(OC)ccc3c12 | 0.042%
O=C(C[C@H]1CC[C@H]2[C@@H](COC[C@H](O)CN2Cc2ccncc2)O1)NCC1CC1 | -0.243%
O=C(N[C@H]1C=C[C@@H](CC(=O)N2CCCCC2)O[C@@H]1CO)c1ccc2c(c1)OCO2 | -0.043%
C[C@H]1CN([C@@H](C)CO)C(=O)c2cccc(NC(=O)Nc3ccccc3)c2O[C@H]1CN(C)S(=O)(=O)c1ccc(Cl)cc1 | -0.286%
Cc1cc(C(=O)Nc2ccc3c(c2)C(=O)N(C)[C@H]2CC[C@H](CC(=O)NCC(F)(F)F)O[C@@H]2CO3)no1 | -0.217%
CCCCN(C(=O)c1nn(C)c(=O)c2ccccc12)c1c(N)n(CCC)c(=O)[nH]c1=O | 0.011%
O=C(c1ccncc1)N1C[C@H]2[C@@H](c3ccccc31)[C@H](CO)N2C(=O)Nc1ccc(F)cc1 | -0.662%
COc1ccc(CNC(=O)C2CCCC2)cc1 | -0.099%
C[C@@H]1CN([C@H](C)CO)C(=O)c2cc(NC(=O)CCCCCC(=O)Nc3ccccc3N)ccc2O[C@H]1CN(C)Cc1ccncc1 | -0.063%
O=C(C[C@@H]1CC[C@@H]2[C@H](COC[C@@H](O)CN2Cc2ccccc2)O1)NCCc1ccccc1 | -0.247%
C[C@H]1CN([C@@H](C)CO)S(=O)(=O)c2ccc(C#Cc3cccnc3)cc2O[C@H]1CN(C)C(=O)CN(C)C | -0.747%
Cc1nonc1C1CCCN1Cc1nc(-c2ccc(F)cc2F)oc1C (configuration not stated) | 43.2% (active)
CCC(=O)N1C[C@@H](C)[C@@H](OC)CN(C)C(=O)c2ccc(NC(=O)c3ccccc3)cc2OC[C@H]1C | -0.17%
O=C(OCc1cc(Cl)ccc1OC(F)F)c1cccnc1 | 43.6% (active)
COc1cccc(C2CC(c3ccccc3)=NN2S(=O)(=O)c2ccccc2)c1OC (configuration not stated) | 44% (active)

SMILES | activity (Tm shift, normalised)
CCN(CC)C(=O)N(CC)Cc1ccccc1 | 43.4% (active)
O=C(COC(=O)Cn1cnc2ccccc21)Nc1cccc2c1C(=O)c1ccccc1C2=O | 0.059%
COc1cc2c(=O)n(C)c3ccccc3c2cc1OC | 0.02%
C[C@@H]1CN([C@H](C)CO)C(=O)c2cc(NC(=O)Cn3cnnn3)ccc2O[C@@H]1CN(C)C(=O)Nc1ccc2c(c1)OCO2 | 0.191%
CCc1cc(-c2n[nH]c(=S)n2CC(C)C)cs1 | -0.833%
O=C1c2ccccc2C(=O)N1CCCCCCN1C(=O)c2ccccc2C1=O | -0.045%
CCCOc1ccc(-c2c(C(=O)N/N=C/c3ccco3)nnn2-c2nonc2N)cc1 | -0.098%
O=C(NCC[C@@H]1CC[C@@H](NC(=O)c2ccccc2F)[C@H](CO)O1)c1ccc2c(c1)OCO2 | -0.277%
C[C@H](CO)N1C[C@H](C)[C@@H](CN(C)CC2CC2)Oc2ccc(NC(=O)CCCN(C)C)cc2CC1=O | -0.128%
CCCc1cn(CC[C@H]2CC[C@@H](NS(=O)(=O)c3ccccc3Cl)[C@@H](CO)O2)nn1 | -0.219%
O=[N+]([O-])c1ccc(C=NN=Cc2ccc([N+](=O)[O-])cc2)cc1 | 0%
COc1ccc(NC(=O)N(C)C[C@H]2Oc3cc(-c4ccncc4)ccc3S(=O)(=O)N([C@H](C)CO)C[C@H]2C)cc1 | 0.949%
NS(=O)(=O)c1ccc2nc(NC(=O)C3=COCCO3)sc2c1 | -0.051%
O=C(Nc1ccc(C(F)(F)F)cc1)N[C@@H]1CC[C@H](CC(=O)N2CCCCC2)O[C@H]1CO | -0.164%
CS(=O)(=O)N1[C@H](CO)[C@H](c2ccccc2)C12CN(C(=O)C1CC1)C2 | -0.066%
O=C(COc1ccc(Br)cc1)OCC(=O)c1ccc[nH]1 | -0.019%
Cc1ccc(S(=O)(=O)N2C[C@@H](O)COC[C@@H]3O[C@H](CC(=O)NCCCN(C)C)CC[C@H]32)cc1 | 0.016%
Cc1ccc(NC(=O)CSc2nnc(CNC(=O)c3ccccc3F)o2)cc1 | 44% (active)
O=C(C[C@H]1C[C@H]2c3cc(NC(=O)C4CCOCC4)ccc3O[C@H]2[C@@H](CO)O1)NCCN1CCCCC1 | 0.018%
O=C(CSc1nn(-c2ccc(F)cc2)c(=S)s1)NC1CCS(=O)(=O)C1 (configuration not stated) | 0.458%
COc1cccc(NC(=O)c2nn(-c3ccc(OC)cc3OC)c(=O)c3ccccc23)c1 | 43.4% (active)
Cc1nnc(Nc2ccccc2F)s1 | 0.041%
CN(C)c1ccc(/C=N/Nc2cc(N3CCOCC3)nc(N3CCOCC3)n2)cc1 | 43.5% (active)
CCCN1C2CCCC1CC(NC(=O)c1cccc(OC)c1)C2 (configuration not stated) | -0.224%
COc1ccccc1-c1cnc2c(c1)C(=O)N([C@@H](C)CO)C[C@H](C)[C@H](CN(C)C(=O)c1ccncc1)O2 | 0.396%
C[C@H]1CN([C@@H](C)CO)C(=O)c2cc(-c3ccncc3)cnc2O[C@H]1CN(C)C(=O)c1cccc(F)c1 | -0.103%

SMILES | activity (Tm shift, normalised)
C/C(CC(=O)Nc1cccc(F)c1)=N\NC(=O)C(=O)NC1CCCCC1 | 43.7% (active)
COc1ccccc1C#Cc1cnc2c(c1)C(=O)N([C@@H](C)CO)C[C@@H](C)[C@@H](CN(C)C(=O)CN(C)C)O2 | -0.154%
C[C@H](CO)N1C[C@H](C)[C@H](CN(C)Cc2ccc(C(=O)Nc3ccccc3N)cc2)Oc2c(NC(=O)Nc3ccccc3)cccc2C1=O | -0.326%
Cc1nc(Cl)c(C#N)c2c1CCCC2 | -0.106%
COc1cccc(S(=O)(=O)N[C@H]2C=C[C@H](CC(=O)NCc3ccc(Cl)cc3)O[C@@H]2CO)c1 | 0.005%
CCS(=O)(=O)N[C@@H]1CC[C@@H](CC(=O)NCC2CC2)O[C@H]1CO | 0.034%
CN1CCN(/N=C/c2ccc(C#N)cc2)CC1 | 0.346%
COC(=O)C1=CN(c2c(C)cc(C)cc2C)C(N)=C(C#N)C1c1cccc(F)c1 (configuration not stated) | -0.26%
Cc1ccc(S(=O)(=O)NCCC(=O)NCc2ccc(Cl)cc2)cc1C | -0.011%
COc1ccc(C(=O)COC(=O)CNC(=O)c2cccs2)cc1Br | -0.191%
COc1ccc2c3c(n(C)c2c1)[C@@H](CO)N(Cc1ccncc1)CC31CN(C(=O)C2CCC2)C1 | -0.256%
Cc1ccc(NS(=O)(=O)c2ccc(C(=O)NCCCN3CCOCC3)cc2)cc1 | -0.45%
CN1CCN(C(=O)C[C@H]2CC[C@H]3[C@@H](COc4ccc(NC(=O)C5CCC5)cc4C(=O)N3C)O2)CC1 | -0.349%
C[C@H](O)C#Cc1cnc2c(c1)C(=O)N([C@H](C)CO)C[C@@H](C)[C@H](CN(C)CC1CCCCC1)O2 | -0.028%
C[C@H](CO)N1C[C@H](C)[C@@H](CN(C)C(=O)Nc2ccc3c(c2)OCO3)Oc2ccc(NS(=O)(=O)c3ccc(Cl)cc3)cc2C1=O | 0.554%
C[C@H]1CN([C@@H](C)CO)C(=O)c2c(c3ccccc3n2C)-c2ccccc2CO[C@@H]1CN(C)Cc1ccc2c(c1)OCCN2C | -0.115%
CN1C(=O)CC(c2ccccc2)C1=O (configuration not stated) | 0.006%
CC(C)c1nc2sc3c(c2c(=O)n1N)CC(C)(C)OC3 | 42.9% (active)
Cc1cc(C)cc(N(CC(=O)NC2CCCC2)C(=O)CCC(=O)Nc2cc(C)on2)c1 | -0.343%
O=C(Nc1nnc(-c2ccc(F)cc2)s1)c1c(F)cccc1Cl | 0.279%
CS(=O)(=O)N1CC(=O)N2[C@@H](CO)[C@@H](c3ccc(C#CCC4CCCC4)cc3)[C@@H]2C1 | -0.002%
C[C@@H]1CN([C@@H](C)CO)S(=O)(=O)c2ccc(-c3ccc(C#N)cc3)cc2O[C@H]1CN(C)Cc1ccccn1 | -0.176%
O=C(OCc1cc(=O)n2ccsc2n1)C1(c2ccc(Cl)cc2)CC1 | 0.39%
Cc1ccc(S(=O)(=O)N(C)C[C@@H]2Oc3ccc(NC(=O)C4CCCCC4)cc3CC(=O)N([C@@H](C)CO)C[C@H]2C)cc1 | -0.112%
COc1ccc(-c2cc(=O)oc3cc(OCC(=O)N[C@@H](Cc4c[nH]c5ccccc45)C(=O)O)ccc23)cc1 | 2.9% (active)
